This is a sample that favours compounds with a hit; in the whole collection about 3.7% have one here.
Rv3671c protease – inhibitors of M. tuberculosis serine protease Rv3671c; P9WHR9; inhibition, % at 5.96 µM; hit rate 0.048% among 320,000; AID 2606; in the data active = inhibition above about 38%;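 also: extracellular domain of Rv3671c used as enzyme; 0% = enzyme with DMSO and 100% = no enzyme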
FadD28 binding – blocks FadD28 binding to the bisubstrate probe; hit rate 0.22% among 360,000; inhibition, % at 12.5 µM; fluorescence polarization; AID 588549; in the data active = inhibition above about 8.5%, passing the limit was not always enough
GDH-TPI inh – GDH-TPI coupled enzyme inhibition counter-screen; GDH-TPI coupled enzyme counterscreen, NADH absorbance; inhibition, % at 4.8 µM; hit rate 1.2% among 360,000; AID 588335; in the data active = inhibition above about 30%;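 also: 0% = DMSO wells and 100% = wells lacking the enzyme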
UGM FP inh – Mtb UDP-galactopyranose mutase inhibition; inhibition, % at 10 µM; P9WIQ1; purified UGM, fluorescence polarization probe displacement; hit rate 0.06% among 320,000; in the data active = inhibition above about 10%, passing the limit was not always enough
Target sequence (P9WIQ1 whole entry, looked up): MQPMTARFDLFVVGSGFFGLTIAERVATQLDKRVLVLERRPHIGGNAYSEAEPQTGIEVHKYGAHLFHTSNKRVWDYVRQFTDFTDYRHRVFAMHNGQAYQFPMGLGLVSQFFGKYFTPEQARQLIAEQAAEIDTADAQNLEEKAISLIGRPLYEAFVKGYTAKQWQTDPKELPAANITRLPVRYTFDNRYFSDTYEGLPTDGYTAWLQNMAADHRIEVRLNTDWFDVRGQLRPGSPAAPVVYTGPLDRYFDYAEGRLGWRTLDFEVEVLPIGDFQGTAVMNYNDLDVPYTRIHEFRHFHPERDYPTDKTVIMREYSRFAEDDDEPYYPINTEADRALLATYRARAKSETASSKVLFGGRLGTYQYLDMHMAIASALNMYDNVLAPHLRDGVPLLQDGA
Mtb betalactam – beta-lactam sensitization of Mtb H37Rv; AID 434955; hit rate 0.27% among 330,000; M. tuberculosis H37Rv growth with meropenem, percent inhibition; inhibition, % at 25 µM; call rule not given here;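 also: growth measured after seven days incubation then overnight dye step; 0% = bacteria only wells and 100% = bacteria with antibiotic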
FBA Mtb inh – inhibits M. tuberculosis FBA enzyme. P9WQA3. inhibition, % at 1 µM. hit rate 2.3% among 360,000. AID 588726. purified M. tuberculosis FBA, fluorescence read-out; in the data active = inhibition above about 27%;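 also: 0% = vehicle and 100% = reference inhibitor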
Numbers without * were called inactive; x = not tested or not shown; + = active, no number.

SMILES | Rv3671c protease | FadD28 binding | GDH-TPI inh | UGM FP inh | Mtb betalactam | FBA Mtb inh
Cc1cc(NC(=O)c2sc(Nc3ccc(F)c(Cl)c3)nc2N)no1 | 3 | -3 | 13 | 0 | -1 | -6
COc1ccc(/C=C2\Oc3cc(OCC(=O)N4CCC[C@H]4C(=O)O)ccc3C2=O)c(OC)c1 | -8 | -4 | -3 | -2 | -3 | -1
COc1ccc(S(=O)(=O)Nc2cccc3c2O[C@H](CN(C)Cc2ccncc2)[C@@H](C)CN([C@H](C)CO)C3=O)cc1 | 6 | -1 | 1 | -3 | -4 | -2
COc1cccc(CNC(=O)CCC(=O)N2CCSc3ccccc32)c1OC | 4 | 1 | -11 | -1 | -7 | 2
O=C1C[C@@H]2c3c(cccc3CN1Cc1ccc(Cl)cc1)C[C@@H](O)[C@H]2O | x | -2 | 9 | x | x | -1
COc1ccc(-c2c(C#Cc3ccc(N(C)C)cc3)c3ccccc3n2C)cc1 | 7 | -2 | 25 | -2 | 49 | 4
CCN(CC)c1ccc2cc(NC(=O)CCC(=O)O)c(=O)oc2c1 | 7 | -1 | 10 | 3 | -3 | 31*
O=C(O)c1ccccc1-c1ncc(-c2ccccc2)o1 | -1 | -1 | 18 | 3 | -1 | 123*
CCOC(=O)C1CCN(C(=O)c2ccc(NS(=O)(=O)c3ccc4[nH]c(=O)[nH]c4c3)cc2)CC1 | x | 0 | 5 | x | x | -1
O=[N+]([O-])c1ccc2sc(SCc3nc4ccccn4c3Br)nc2c1 | 2 | x | x | 1 | 10 | x
O=C(NC1CCCCCC1)c1cc2c(=O)n3ccccc3nc2s1 | -8 | -3 | 18 | 3 | 1 | +
Cc1ccc(C(=O)NCc2ccc3c(c2)OCO3)c(C)c1 | 0 | -1 | 4 | -1 | 6 | 153*
CCCc1cc(=O)oc2c(C)c(OCC(=O)N3CCC(C(N)=O)CC3)ccc12 | 1 | 0 | 25 | -1 | 0 | 24
CCN1CCN(c2ccc(S(=O)(=O)N3CCOCC3)cc2NC(=O)/C=C/c2ccc(OC)c(OC)c2)CC1 | 5 | 0 | 34* | -3 | 6 | 5
COc1ccc(NC(=O)N(C)C[C@@H]2OCc3ccccc3-c3c(n(C)c4ccccc34)C(=O)N([C@H](C)CO)C[C@H]2C)c(OC)c1 | x | -1 | -6 | x | x | -2
CCC1(C)Cc2ccccc2-c2nc(NCCCO)n(C)c(=O)c21 (stereo not drawn) | -2 | -5 | -1 | 1 | -7 | 163*
CN(C)c1ccc(/C=N/NC(=O)c2ccccc2Cl)cc1 | 4 | 2 | 26 | 2 | -4 | 2
COc1cc(-c2ccc(Nc3ccccc3C(=O)O)c(OC)c2)ccc1Nc1ccccc1C(=O)O | x | 78* | 30 | x | x | 1
CCc1cc(C(=O)Cc2cnn(-c3ccccc3)c2)c(O)cc1O | -10 | 1 | 50* | 3 | -13 | 0
CSc1nc(NCCCO)c2c3c(sc2n1)CN(C)CC3 | -2 | -4 | -1 | 3 | 2 | 176*
COc1ccc(OC)c(/C=C(\NC(=O)c2ccccc2)C(=O)N/N=C/c2ccc(C)s2)c1 | 12 | -3 | 49* | 4 | 4 | -3
CCSC(=Nc1ccccc1)N1CCOCC1 | 9 | 2 | -4 | -2 | -9 | -2
COc1ccccc1CCn1c(N)c(C#N)c2nc3ccccc3nc21 | -39 | -6 | 27 | 1 | 5 | +
O=C(Nc1ccccc1[N+](=O)[O-])C1=C(O)CCn2c1nc1ccccc12 | 4 | -1 | 39* | 1 | 7 | 1
O=C(N/N=C/c1ccc2ncccc2c1)c1cc(-c2cccs2)nc2ccccc12 | -122 | -1 | 39* | -2 | 61 | 14
SMILES | Rv3671c protease | FadD28 binding | GDH-TPI inh | UGM FP inh | Mtb betalactam | FBA Mtb inh
COc1ccc(/C=N/N=C2/NC(=O)C(CC(=O)O)S2)cc1OCc1ccccc1Cl (stereo not drawn) | -1 | -1 | 46* | 2 | 1 | -1
Brc1ccc2ncc3ccccc3c2c1 | x | -3 | 5 | x | x | 2
COc1ccccc1N1CCN(C(=S)Nc2ccc(F)cc2)CC1 | 4 | 0 | -7 | 1 | 0 | 0
Cc1cc(=O)oc2cc(OCC(O)CN3CCc4ccccc4C3)ccc12 (stereo not drawn) | 5 | -2 | 14 | 1 | -5 | 50*
CCOc1cc(/C=C2\C(=O)N(c3nc(-c4ccc(Br)cc4)cs3)N=C2c2ccccc2)ccc1O | 18 | 27* | 31* | -1 | 4 | 1
COc1ccc(CNC(=O)C[C@H]2C(=O)N(C3CCCCC3)C[C@@H]2Cc2ccccc2)cc1 | 1 | -3 | 2 | 0 | -6 | -3
CC(=O)c1ccccc1NC(=O)COC(=O)CCC1CCCC1 | 3 | -4 | -3 | -1 | 7 | 3
C=CCNc1oc(-c2ccc(OCC)cc2)nc1C#N | 2 | -1 | 18 | -2 | -1 | 129*
O=C(NN=Cc1ccc(N(CCCl)CCCl)cc1)C(=O)c1c[nH]c2ccccc12 | x | 0 | 43* | x | x | -2

From PubChem
